Shown are actives, neighbours in structure and some others; about 2.6% of the full set was active somewhere.
A549 tox: A549 cytotoxicity, counter-screen for Nrf2 inhibitors; AID 504648; actives 0.16% (n = 390,000); A549 ARE-Fluc cells, CellTiter-Fluor viability, 18-24 h; Potency, µM (top dose mostly 46 µM), for the others: at the highest dose activity change, negative = cytotoxicity, usual class: inhibitors; also: potency is read from the fitted curve at half-maximal effect; % is scaled to controls: 0 for no effect and ±100 for the full control effect
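A549 ARE_Fluc cells in 5% FBS OPTI-MEM were exposed to compounds in concentration-response for 18-24 h at 37 deg C. Viability was read by CellTiter-Fluor fluorescence (Ex 405/Em 525) after 30 min, before the luciferase read.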
TCR act: T cell receptor activation; 330,000 tested, under 10 active; Potency, µM (doses to about 9.22 µM), inactives show top-dose activation of IL-2 secretion, most hits filed as activators; primary human leukocytes, anti-CD3, IL-2 HTRF, 48 h; also: % of control where 0% means no effect
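Activity was scored as IL-2 release from primary human leukocytes given only a TCR signal (a-CD3 beads) plus compound for 48 hr. Detection used a two-antibody HTRF format read at 665nm.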
Nrf2 activator: activators of Nrf2 (ARE) signaling. AREc32 ARE-luciferase reporter (MCF7-derived line), luminescence, 24 h. Potency, µM (doses to about 46.1 µM), without a hit: top-dose activation, actives largely listed as activators. actives 0.31% (n = 410,000). AID 624171; also: potency is read from the fitted curve at half-maximal effect; % of control where 0% means no effect; nearly all actives have a fitted effect of over 65% in size
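AREc32_Fluc, 1000 cells/well, OPTI-MEM + 5% FBS, o/n 37 deg C 5% CO2; 23 nL cpd by pin tool, 24 hr; Steady-Glo 30 min RT, luminescence.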
Nrf2 inh: blocks Nrf2 signaling | A549 ARE-Fluc reporter, luciferase luminescence, 18-24 h | Potency, µM (top dose mostly 46 µM), for the others: at the highest dose activity change, negative = inhibition, most hits filed as inhibitors | AID 504444 | actives 2.1% (n = 360,000); also: potency is read from the fitted curve at half-maximal effect; % is scaled to controls: 0 for no effect and ±100 for the full control effect; nearly all actives have a fitted effect of over 60% in size
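Quantitative HTS in A549 cells stably bearing an antioxidant response element-firefly luciferase construct. Inhibition of Nrf2-driven transcription was scored by luminescence after 18-24 h of compound exposure at 37 °C.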
A-T KAP1 phos: potential ataxia-telangiectasia treatments restoring KAP-1 phosphorylation | F2112 A-T fibroblasts, KAP-1 phosphorylation AlphaLISA; neocarzinostatin DNA damage 30 min before lysis | Potency, µM (top dose mostly 57.5 µM), for the others: at the top dose activation, most hits filed as activators | actives 0.19% (n = 320,000) | AID 485349; also: potency is read from the fitted curve at half-maximal effect; % of control where 0% means no effect; nearly all actives have a fitted effect of over 45% in size
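ATM-like activity read as KAP-1 phosphorylation via AlphaLISA donor/acceptor antibody pairs after lysis and 6 hr at 25C. Cells were ATM-null patient fibroblasts (F2112, hTERT), dosed 60 min, then exposed to the DSB inducer NCS for 30 min.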
CCT chaperon mod: modulators of cytosolic chaperonin (CCT/TRiC) activity; purified chaperonin ATPase assay, HTRF ADP detection, 30 min; activity change, % (concentration not given with the values), hits read low; actives 0.3% (n = 360,000); AID 651819; in the data active = activity change below about -30%; also: % is scaled to controls: 0 for no effect and ±100 for the full control effect
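TRiC (40 or 20 nM final, by batch activity) in 30 mM Tris pH 7.4, 100 mM KCl, 5 mM MgCl2, 1 mM DTT was treated with compound at 76 uM single dose, then 10 uM ATP, 30 min at 37 °C. ADP was read by HTRF Transcreener.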
* marks the source's active call; other numbers are inactive results; ? = inconclusive; · = no result shown; [ ] = remark or other dose. Unless noted, calls follow the shape of the dose curve; as a rule, active = well fitted curve in the direction sought with a large enough effect; inconclusive = small, poorly fitted or top-dose-only effect, or another doubt; inactive = no such curve, though single readings can be large; an effect the other way counts as inactive or inconclusive.

SMILES | A549 tox | TCR act | Nrf2 activator | Nrf2 inh | A-T KAP1 phos | CCT chaperon mod
CCOc1cc(/C=N/NC(=O)CSc2nncn2C)ccc1OC(=O)c1ccc(Cl)cc1 | 3.4% | -0.7%[46.1 µM] | 0.2% | 20.6µM* | 1.4% | -1.9
CCOC(=O)[C@H]1O[C@@H]1C(=O)N[C@@H](CC(C)C)C(=O)NCCC(C)C | 20.6µM* | -11.7% | 4.7% | 9.8% | · | 0.0
COc1cc(F)ccc1S(=O)(=O)N1CCN(Cc2ccccc2)CC1 | 0.1% | · | -0.1% | -14.2% | 18.5% | 0.6
Cn1c(N2CCOCC2)c(/C=N/OC(=O)c2ccc(F)cc2)c2ccccc21 | -5.0% | 2.1% | -0.4% | 0.651µM* | 35.5µM* | -2.2
C=CCOC(=O)C1=C(C)OC(N)=C(C#N)C1c1ccc(OC)c(CSc2ccccn2)c1 (stereo not given) | 0.0% | 1.8%[46.1 µM] | 4.0% | ? | 11.6% | -84.7*
Cc1ccc2occ(CC(=O)Nc3ccc(S(=O)(=O)N4CCC(C)CC4)cc3)c2c1 | -12.5% | · | -0.4% | 25.9µM* | · | ·
CCOC(=O)N1CCC(NC(=O)CSCc2nc(-c3cccc(OC)c3)oc2C)CC1 | -3.3% | 1.7% | -0.4% | 18.4µM* | -7.8% | 0.7
Cc1ccc2[nH]c3c(NCc4ccco4)ncnc3c2c1 | 0.8% | 1.5% | 25.2% | ? | 3.4% | 0.3
N=c1n(CCN2CCCCC2)c2ccccc2n1CC(O)c1ccc(Cl)c(Cl)c1 (stereo not given) | ? | 0.5% | -1.9% | 12.6% | -0.2% | -1.2
Cc1ccc(C(C)C)c(OCCCN2CCc3ccccc3C2)c1 | 0.7% | -8.5% | 3.8% | 10.2% | ? | -5.0
COc1cccc(-n2c(SCc3cccc(C)c3)nc3c([nH]c4ccccc43)c2=O)c1 | -15.1% | · | 4.4% | · | · | ·
CC(C)(C)c1ccc(C2CC2C(=O)N/N=C\c2ccc[nH]2)cc1 (stereo not given) | 5.8µM* | -3.6% | -0.3%[9.22 µM] | 1.64µM* | -0.9%[11.5 µM] | 4.2
COc1ccc(NC(=O)CSCc2cnn(-c3ccccc3)c2-n2cccc2)cc1 | 10.2% | · | 3.5% | ? | · | ·
COc1ccc(CCNC(=O)COc2ccc(S(=O)(=O)NC3CCCCC3)cc2Cl)cc1 | ? | 1.2% | 0.2% | 20.6µM* | -3.1% | -0.8
COC(=O)c1ccc(Oc2nc3c(c(=O)n(C)c(=O)n3C)n2C(C)C)cc1 | -4.4% | · | -0.5% | 5.6% | · | ·
N#CC1=C(N)Oc2ccc3ccccc3c2C1c1cccnc1 (stereo not given) | -10.2% | -2.5% | 3.2% | ? | 6.0% | -0.5
CCCc1nnc(SCC(=O)O)n1/N=C/c1ccc2c(c1)OCO2 | 1.5% | -5.6% | -0.3% | 13.5% | 1.0% | -63.0*
CC(C)(C)OC(=O)N(c1cccc2cccnc12)S(=O)(=O)c1ccccc1Br | -8.4% | · | · | ? | · | ·
Cc1ccccc1C(=O)Nc1ccc2nc(Nc3cccc(C(F)(F)F)c3)cc(C)c2c1 | ? | · | 0.2% | 18.4µM* | · | ·
CN(Cc1cc([N+](=O)[O-])c2cccnc2c1O)C1CCCCC1 | · | 3.5%[46.1 µM] | · | · | -4.4% | ·
O=C(NC1CCCCC1)c1ccc(CSc2nc3cccnc3n2Cc2cccc(F)c2)cc1 | -2.8% | · | 0.5% | ? | · | ·
CCN1C(=O)[C@H]2[C@@H](c3ccc(-c4ccc(Cl)c(Cl)c4)c(OC)c3)N[C@@](Cc3ccccc3)(C(=O)OC)[C@H]2C1=O | -8.2% | 2.1% | 0.0% | -19.2% | 8.7% | -58.1*
O=C(Nc1ccc(Oc2ccccc2)cc1)C1CCN(S(=O)(=O)c2ccccc2)CC1 | -14.0% | · | -0.9% | 20.6µM* | · | ·
C#CCSc1nnc(-c2cccc3ccccc23)o1 | -0.7% | 2.8% | 11.2µM* | 27.4% | · | 1.3
CCCNC(=S)N1CCN(c2nc(-c3ccc(C)cc3)cs2)CC1 | -15.5% | · | 3.8% | 23.1µM* | -2.6% | 0.4
C=CCC[C@H](Cc1ccc(F)cc1)C(=O)OC[C@@H](NC(=O)[C@@H](CC=C)CC(=O)N(CCO)Cc1ccccc1)C(C)(C)C | 6.51µM* | -3.2% | -4.9% | 3.26µM* | 6.1% | -12.9
COc1ccc(Nc2c3c(nc4ccc(NC(=O)c5cc(Cl)ccc5OC)cc24)CCCC3)cc1OC | ? | · | -3.8% | -11.0%[9.27 µM] | · | ·
Cc1ccc(-n2c(=O)c3c(c4cc(C)ccc4n3C)n(CC(=O)Nc3cc(C)cc(C)c3)c2=O)cc1 | 0.2% | · | 0.4% | 5.8% | · | ·

Source: PubChem
